# Source: PubChem BioAssay (The Scripps Research Institute Molecular Screening Center)
# Most compounds without a hit are left out; they make up all but 4.1% or so of the library.
# DAX1 inh-1: DAX1 (NR0B1) inhibitors, primary screen, cell-based, HEK293, Gal4-DAX1, luciferase luminescence | Nuclear receptor subfamily 0 group B member 1 (Homo sapiens), P51843 | inhibition, % at 6.75 µM | 340,000 tested, 0.99% active | HEK293 Gal4-DAX1 luciferase reporter | AID 504766, 2011;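 active means inhibition above the mean over all tested compounds plus 3 SD, cut at about 4.2% in these data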;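 further: 0% = DAX1-transfected cells with DMSO and 100% = empty-vector control cells with DMSO; inhibition shows as a rise in luminescence from relieved DAX1 repression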
# Target sequence (P51843 207-470 limits assumed): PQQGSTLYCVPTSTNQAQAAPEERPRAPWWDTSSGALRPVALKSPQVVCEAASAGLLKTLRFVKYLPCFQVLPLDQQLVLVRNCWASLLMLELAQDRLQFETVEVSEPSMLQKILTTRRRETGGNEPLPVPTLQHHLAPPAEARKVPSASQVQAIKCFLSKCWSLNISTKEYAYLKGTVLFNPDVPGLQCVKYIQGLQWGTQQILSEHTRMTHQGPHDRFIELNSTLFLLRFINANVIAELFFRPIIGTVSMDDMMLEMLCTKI
# hgDAF12 agonist: H. glycines DAF-12 receptor agonists, primary screen, cell-based, luminescence, HEK293, GAL4 fusion, UAS-luciferase | Nuclear hormone receptor DAF-12 (Heterodera glycines), GAL4 fusion | HEK293 GAL4-hgDAF12 UAS-luciferase reporter, agonist luminescence; normalized to butyrate control | activation, % at 6.8 µM | 370,000 tested, 1.8% active;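 active means activation above a cutoff set at the mean of all screened compounds plus 3 SD, cut at about 10% in these data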;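 further: 0% = DMSO wells and 100% = sodium butyrate wells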
# DAX1 inh-2: DAX1 (NR0B1) inhibitors on StAR promoter, primary screen, cell-based, luminescence, SF-1 (NR5A1), full-length DAX-1; AID 652010, 2013; 370,000 tested, 1.1% active; inhibition, % at 6.8 µM; HEK293T StAR-luciferase reporter, SF-1/DAX-1 repression relief;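 active means inhibition above the mean over all tested compounds plus 3 SD, cut at about 3.6% in these data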;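 further: 0% = DAX-1 cells with DMSO and 100% = cells lacking DAX-1 with DMSO; higher inhibition means more luminescence from relief of DAX-1 repression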
# hcDAF12 agonist: H. contortus DAF-12 nuclear receptor activators, primary screen, cell-based, luminescence, HEK293, lit1-tk-luc reporter. HEK293 hcDAF-12 lit1-tk-luc reporter; 0% DMSO, 100% Δ7-dafachronic acid. activation, % at 6.8 µM. 370,000 tested, 1.4% active. AID 652067, 2013;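 active means activation above the mean of all tested compounds plus 3 SD, cut at about 5.5% in these data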;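 further: 100% = response to 3 µM Δ7-dafachronic acid high control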
# ssDAF12 agonist: S. stercoralis DAF-12 nuclear receptor activators, primary screen, cell-based, luminescence, HEK293, GRIP1 co-expression, lit1-tk-luc; Nuclear hormone receptor DAF-12 (Strongyloides stercoralis); HEK293 ssDAF-12/GRIP1 lit1-tk-luc reporter; % of 3 µM dafachronic acid response; activation, % at 6.8 µM; 370,000 tested, 1% active; AID 652126, 2013;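 active means activation above the mean over all tested compounds plus 3 SD, cut at about 0.9% in these data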;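 further: 0% = DMSO-only wells and 100% = 3 µM delta7-dafachronic acid wells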
# LXRb hcDAF ctr: LXR agonists, Gal4 luciferase reporter, confirmation, counter-screen for hcDAF-12 agonist project, cell-based, luminescence, HEK293, H. contortus campaign | activation, % at 6.8 µM | HEK293 Gal4-LXR tk-luc reporter, 24 h; normalized: DMSO 0%, positive control 100% | 3,400 tested, under 10 active | shares compounds with hcDAF12 agonist;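 active means mean percent activation of the reporter above a cutoff set as the average over tested compounds plus their standard deviation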
# hcDAF12 ag: H. contortus DAF-12 receptor agonists, confirmation, cell-based, luminescence, HEK293, lit1-tk-luc, triplicate. HEK293 hcDAF-12 lit1-tk-luc reporter; % of Δ7-dafachronic acid response. activation, % at 6.8 µM. 3,400 tested, 61% active. shares compounds with hcDAF12 agonist;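 active means mean activation across triplicate tests above the threshold derived from the earlier primary screen, cut at about 5.5% in these data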;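 further: 0% = DMSO only wells and 100% = 3 µM Δ7-dafachronic acid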
# Starred values were filed as active, the others as inactive; x = no result shown; ! = not confirmed by another sample.
SMILES,DAX1 inh-1,hgDAF12 agonist,DAX1 inh-2,hcDAF12 agonist,ssDAF12 agonist,LXRb hcDAF ctr,hcDAF12 ag
CCCC1CCC2(CC1)CCC2OC(=O)Nc1cccc(C(F)(F)F)c1 (stereo not drawn),x,-1.4,x,-0.5,-1.4,x,x
Cc1ccc2c(C)nc(/N=C(\N)NC(=O)N3c4ccccc4Sc4ccccc43)nc2c1,0.5,3.2,-0.4,10.3*!,0.3,-0.5,-1.2
O=C(NC(=S)Nc1nc(-c2ccccc2)cs1)c1ccco1,0.6,-1.3,-0.1,7.0*,0.0,0.0,7.3*
O=C(NC1CCCCC1)C(c1ccccc1)n1c(=O)c(-c2ccco2)nc2ccccc21 (stereo not drawn),x,0.1,-0.2,-0.6,-1.2,x,x
C/C(=N\NC(=O)c1c(Cl)c(C)nn1C)c1ccc(NC(=O)C2CCC2)cc1,-1.0,2.8,-5.9,-1.0,-1.3,x,x
C[C@H]1[C@H](c2ccccc2)Oc2cccc(N3CCCC3)c2S(=O)(=O)N1Cc1cccc(F)c1,x,0.6,0.9,-1.2,-0.6,x,x
Cc1ccc(-c2csc(-c3c[nH]c4ccccc34)n2)c(C)c1,1.6,8.7,0.8,0.7,0.0,x,x
COc1cc2ccccc2cc1C(=O)Nc1nccs1,0.8,10.6*,0.5,10.0*,1.4*,0.6,10.8*
CCOC(=O)c1c(C)oc2c1c(C(c1ccccc1)N1CCOCC1)c(O)c1ccccc12 (stereo not drawn),4.2*,12.9*,4.0*,10.8*,1.0*,0.6,7.3*
COc1ccccc1C(=O)N/N=C/c1c[nH]c2ccccc12,-0.9,6.3,0.2,7.0*,1.4*,0.0,6.3*
Cc1cc(C)nc(NC(=O)c2cc3ccccc3o2)n1,0.8,3.0,0.1,0.2,-1.0,x,x
CN(Cc1ccccc1)S(=O)(=O)c1cccc(C(=O)OCc2cccc([N+](=O)[O-])c2)c1,x,7.5,0.2,-0.8,-1.3,x,x
O=C1c2ccccc2S(=O)(=O)N1CC1CC(c2ccccc2)=NO1 (stereo not drawn),1.6,7.8,1.9,1.7,-0.8,x,x
CCOC(=O)c1nc2ccccc2s1,2.5,5.1,1.5,8.8*,1.4*,0.3,9.3*
CC(c1ccc(O)cc1)c1cn(C)c2ccccc12 (stereo not drawn),x,2.5,0.2,1.1,-0.7,x,x
CC(C)[C@H](NC(=O)[C@@H]1Cc2ccccc2CN1)C(=O)Nc1ccc2c(c1)OCO2,0.9,2.8,0.8,-0.7,0.3,x,x
O=C(CN1C(=O)C(=O)N(CCC2=CCCCC2)C1=O)Nc1ccc(F)cc1F,-0.5,6.4,0.0,1.6,-1.5,x,x
Cc1nn(-c2ccccc2)c(N)c1C1(O)C(=O)N(C)c2ccccc21 (stereo not drawn),-1.0,-0.1,-0.1,1.2,-1.1,x,x
CC(=O)Nc1ccc2nc(NC(=O)c3ccco3)sc2c1,1.7,10.3,2.5,6.7*,-0.3,1.1,10.0*
COc1ccccc1C(=O)Nc1cccc(NC(C)=O)c1,-0.6,-1.8,0.2,-1.1,-1.6,x,x
Cc1ccc(C(=O)Nc2ccn(Cc3ccc(F)cc3)n2)o1,1.6,2.4,0.8,6.9*,0.4,0.0,3.2
O=C1CCN(Cc2ccccc2)C=C1c1ccc2ccccc2c1,3.5,11.5*,2.4,9.4*,1.0*,0.9,7.0*
O=C(N/N=C/c1ccccn1)c1sc2ccccc2c1Cl,-0.3,1.2,-0.7,0.0,-1.1,x,x
C=CCN1C(C(=O)OC)CN(Cc2cn(Cc3ccc(Cl)cc3)nn2)CCS1(=O)=O (stereo not drawn),x,-0.9,-1.2,-2.5,-0.7,x,x
Cc1ccc(C(=O)COC(=O)c2cccs2)cc1,1.6,9.3,4.5*,7.0*,0.7,1.0,5.2
SMILES,DAX1 inh-1,hgDAF12 agonist,DAX1 inh-2,hcDAF12 agonist,ssDAF12 agonist,LXRb hcDAF ctr,hcDAF12 ag
O=C(NC(=S)Nc1nc2ccccc2s1)c1ccco1,3.4,13.2*,1.9,10.9*,2.2*,0.9,12.1*
COc1cc(C(=O)N2CCC(N3CCN(C)CC3)CC2)ccc1Nc1ncc2c(n1)N(C)c1ccccc1C(=O)N2C,x,-5.3,3.7*,6.8*,0.1,-0.1,6.4*
O=C(CSCC(=O)Nc1cccc2ccccc12)Nc1cccc2ccccc12,-1.1,-2.2,-0.3,1.1,-0.2,x,x
N#CC1(Nc2ccc3ccccc3c2)CCCC1,2.8,9.1,4.1*,6.9*,0.3,0.2,7.0*
C[C@H]1[C@H](NC(=O)c2ccc(Cl)c(Cl)c2)CC[C@@]23CCCN2C(=O)CCC[C@@H]13,x,-1.1,x,-2.3,-1.4,x,x
Fc1cccc(F)c1/C=N/Nc1ccccn1,5.2*,13.2*,1.5,7.1*,1.5*,0.5,10.0*
O=C(NC(=S)Nc1cc([N+](=O)[O-])ccc1O)C1CC1,0.3,2.6,-0.3,9.6*,-0.7,-0.3,0.7
CC(C)(C)c1ccc(-c2nnc(SCC(=O)c3ccc([N+](=O)[O-])cc3)n2-c2ccc(Cl)cc2)cc1,x,2.5,-1.9,-1.2,-1.4,x,x
O=C(CNc1ccccc1C(=O)O)c1ccccc1,1.0,1.1,0.9,7.7*,0.5,-0.3,-0.2
Cc1onc(-c2c(Cl)cccc2Cl)c1C(=O)N1CCCc2ccccc21,-1.4,-3.4,-0.8,0.4,-1.4,x,x
CC(C)(C)CN1CCN(CC#Cc2ccccc2)CC1CCO (stereo not drawn),1.9,3.3,-0.2,7.5*,-0.9,0.0,4.7
O=C(CNC(=O)c1ccccc1)OCc1nc2ccccc2s1,0.6,8.4,0.4,7.5*,1.0*,0.5,6.4*
Brc1ccc(-c2nc3ccccc3s2)s1,2.7,12.8*,1.3,10.0*,1.2*,1.4,11.4*
O=C1/C(=C/Nc2cccc([N+](=O)[O-])c2)CCc2ccccc21,3.6,15.8*,2.5,8.1*,0.2,1.3,5.8*
Cc1ccc(N(CC(=O)Nc2ccccc2-c2ccccc2)S(=O)(=O)c2ccccc2)c(C)c1,0.1,2.1,0.1,6.6*,-1.8,-0.1,2.0
